# Measured values as given in PubChem BioAssay AID493240 (Broad Institute, 2011).
# The campaign covered roughly 1,300 compounds. About 270 (21%) were called active. The rule behind the calls is not given here. A selection follows. Measured potencies and affinities stand elsewhere.
# Assay: SK-MEL-5 parental cell viability loss, dose response, orthogonal assay for MITF inhibitor project, CellTiter-Glo, cherry-picked, set 3 (AID 493240)
# Conditions: SK-MEL-5 viability, ATP luminescence (CellTiter-Glo), 24 h; series mostly up to 35 µM
row,Structure (SMILES),outcome
1,Cc1cc(C(=O)Nc2ccc([N+](=O)[O-])cn2)cs1,inactive
2,CCOC(=O)c1cc2sccc2n1CC(=O)N1c2ccccc2CC1C (stereo unspecified),inactive
3,O=C(Nc1ccc2c(c1)OCCO2)c1cccc(Cl)c1Cl,inactive
4,O=C(c1nnsc1S(=O)(=O)c1ccc(Cl)cc1)N1CCOCC1,inactive
5,CC(C)(CO)NC(=O)c1ccc2nc(Cc3cccc(Cl)c3)oc2c1,inactive
6,COc1ccc2cc3cc(C(=O)NCCc4ccc(OC)c(OC)c4)oc3nc2c1,inactive
7,Cc1ccccc1C(=O)O/N=C(\N)c1ccc([N+](=O)[O-])cc1,inactive
8,Nc1ccc(-c2ncc(-c3ccccc3)o2)cc1,inactive
9,CCOC(=O)CSC1=NC(=O)/C(=C\c2ccc(Cl)cc2)S1,inactive
10,CCOC(=O)CSC1=NC(=O)/C(=C\c2ccc(OC(C)=O)cc2)S1,inactive
11,CC(Oc1ccccc1)C(=O)Nc1nc(-c2ccccn2)cs1 (stereo unspecified),inactive
12,CC(C)(C)C1CCC(OC(=O)CN2CCCCC2)CC1 (stereo unspecified),inactive
13,CC(O)CNC(=O)C1CCN(Cc2ccc(OCc3ccccc3)cc2)CC1 (stereo unspecified),inactive
14,Cc1cc(C(=O)CN2C(=O)c3ccccc3S2(=O)=O)c(C)n1-c1ccccc1,inactive
15,O=C(N/N=C\c1cc(Br)ccc1O)c1ccc(S(=O)(=O)N2CCCCC2)cc1,inactive
16,COC(=O)[C@@H](C)NC(=O)c1ccc2oc(CCc3ccccc3)nc2c1,inactive
17,O=C(Nc1nc2ccccc2s1)c1ccccc1[N+](=O)[O-],inactive
18,Cc1nc2nc(C)c(NS(=O)(=O)c3ccc4c(c3)CCCC4)c(=O)n2[nH]1,inactive
19,COc1ccc(/C=C2\SC(=O)N(CCCC(=O)Nc3cc(Cl)ccc3C(=O)O)C2=O)cc1,inactive
20,CC(C)c1ccc(CNc2ncccn2)cc1,inactive
21,COC(=O)c1ccc(/C=C(\C#N)C(=O)NC(C)c2ccccc2)cc1 (stereo unspecified),inactive
22,Clc1ccc(-c2nc(-c3ccncc3)no2)c(Cl)c1,inactive
23,Cc1ccc(C2CC(C(F)(F)F)n3nc(C(=O)NCc4c(C)nn(C)c4C)c(Cl)c3N2)cc1 (stereo unspecified),inactive
24,Cc1nn(-c2ccccc2Cl)c(Cl)c1/C=N/Nc1cccc(C(=O)O)c1,inactive

row,Structure (SMILES),outcome
1,O=C(Nc1ccc(OC(F)(F)F)cc1)c1[nH]ncc1[N+](=O)[O-],inactive
2,C=CCNC(=O)Cn1nnc(-c2ccc(-c3ccc(OC)cc3)cc2)n1,inactive
3,C=CCOc1ccc(/C=C2\SC(=S)N(CCC(=O)O)C2=O)cc1,inactive
4,CCc1nc2oc3ccccc3c(=O)c2cc1C(=O)OC,inactive
5,COc1ccc(S(=O)(=O)N2CCCCC2)cc1NC(=O)c1ccc([N+](=O)[O-])o1,inactive
6,CCCCOC(=O)c1[nH]c(C)c(C(=O)OC)c1C,inactive
7,Oc1ccc(CNc2ccccc2F)c2cccnc12,inactive
8,O=C(Cn1ncc(Cl)c(Cl)c1=O)c1ccc(Cl)cc1,inactive
9,Nc1nnnn1/N=C/C(Br)=C/c1ccccc1,inactive
10,Cc1ccsc1C(=O)OCC(=O)Nc1sccc1C(N)=O,inactive
11,CN(C)c1nc(C=C(C#N)C#N)c(Cl)n1-c1ccc(F)cc1,inactive
12,COc1ccc(/C=N/Nc2ccccn2)cc1OC,inactive
13,COc1ccc(-c2cc(-c3ccccc3O)[nH]n2)cc1OC,inactive
14,CCCCNC(=O)Nc1ccc(C2SCCS2)cc1,inactive
15,CN(C)Cc1c(O)ccc2c1O/C(=C\C=C\c1ccccc1)C2=O,inactive
16,Cc1nc2ccccn2c1C(=O)/C=C/c1cccc([N+](=O)[O-])c1,inactive
17,O=C(/C=C/c1cccc([N+](=O)[O-])c1)n1cnc2ccccc21,inactive
18,CCCOC(=O)c1ccc(NC(=O)C2CCCO2)cc1 (stereo unspecified),inactive
19,O=C(Nc1nnc(Cc2ccccc2)s1)c1ccccc1,inactive
20,CCOc1ccc(NC(=O)Nc2cccc(C(=O)O)c2)cc1,inactive
21,Cc1ccc(O)c(NC(=O)c2ccc3c(c2)C(=O)N(CC(C)C)C3=O)c1,inactive
22,CCN(CC)C(=O)CCCOc1ccc(Cl)cc1Cl,inactive
23,O=C(O)c1cccc(N/N=C/c2cccs2)c1,inactive
24,N#Cc1cc2c(nc1SC1CC(=O)N(c3ccccc3)C1=O)CCC2 (stereo unspecified),inactive

row,Structure (SMILES),outcome
1,CCOC(=O)c1nnn(-c2ccc([N+](=O)[O-])cc2[N+](=O)[O-])c1C,inactive
2,Cc1ccc2nc3cc([N+](=O)[O-])cc([N+](=O)[O-])c3cc2c1,inactive
3,COc1ccc(Nc2oc(-c3ccc(OC)cc3)nc2C#N)cc1,inactive
4,Cc1cccc(-c2nc(C#N)c(NCc3ccco3)o2)c1,inactive
5,COC(=O)c1c(C)[nH]c(/C=N/Nc2ccccc2)c1C,inactive
6,OCCNc1c2ccccc2nc2c(F)c(F)c(F)c(F)c12,inactive
7,FC(F)(F)Oc1ccc(-c2cn3cccnc3n2)cc1,inactive
8,COc1ccc(NC(=O)Nc2ccc(F)c(F)c2)c(OC)c1,inactive
9,Cc1ccc(-c2c[n+](Cc3cccc(Cl)c3)c3n2CCC3)cc1,inactive
10,Cc1ccc(-c2c[n+](Cc3ccc(Cl)cc3)c3n2CCC3)cc1,inactive
11,CC1CC(C)C[N+](=C2C=C(N3CCCC3)CC(C)(C)C2)C1 (stereo unspecified),inactive
12,COc1ccc(-c2noc(-c3cccs3)n2)cc1OC,inactive
13,O=C(Nc1cccnc1Cl)c1cc(-c2ccco2)on1,inactive
14,CCN(CC)S(=O)(=O)c1ccc(N2CCCC2)c(NC(=O)c2ccc([N+](=O)[O-])o2)c1,inactive
15,CSc1nc(N)n2nc(-c3ccccc3)cc2n1,inactive
16,COc1ccc(C(NC(C)=O)c2ccc3cccnc3c2O)c(OC)c1 (stereo unspecified),inactive
17,CC(=O)c1sc(N/N=C\c2ccc(N(C)C)cc2)nc1C,inactive
18,COc1ccc(-c2csc(N(C)C(=O)c3ccco3)n2)cc1,inactive
19,Cc1csc(N/N=C/c2ccc([N+](=O)[O-])cc2)n1,inactive
20,C(=N\Nc1cc(N2CCCCC2)ncn1)/c1ccco1,inactive
21,CCOc1ccc(C(=O)N2CCc3ccccc32)cc1,inactive
22,CC(=O)Oc1ccc(C)cc1-n1nc2ccccc2n1,inactive
23,CC(=O)Cn1ncc(Br)c(Br)c1=O,inactive
24,O=C(CCCN1C(=O)S/C(=C\c2ccccc2)C1=O)NNC(=O)c1ccccc1O,inactive

row,Structure (SMILES),outcome
1,O=C(CCCCl)NC(=S)Nc1ccc(N2CCOCC2)cc1,inactive
2,N/C(=N\OC(=O)Cc1cccs1)c1ccccc1,inactive
3,Cc1cc(C(=O)CSc2nnc3ccccn23)c(C)n1-c1ccccc1,inactive
4,O=C(Nc1cnc2ccccn2c1=O)c1ccc(F)cc1,inactive
5,O=C(Cc1ccc2c(c1)OCO2)NN=Cc1ccc([N+](=O)[O-])o1,inactive
6,CC1(C(=O)N/N=C/c2ccc([N+](=O)[O-])o2)CC1(Br)Br (stereo unspecified),inactive
7,Cc1ccc(NC(=O)CCC(=O)N/N=C/c2ccc([N+](=O)[O-])o2)cc1C,inactive
8,Cc1ccc(NCC(=O)N/N=C\c2ccc([N+](=O)[O-])o2)cc1,inactive
9,CCCCn1c(=O)[nH]c(=O)c2c1nc(Cn1ncc(Cl)c(Cl)c1=O)n2CCC,inactive
10,O=c1c(Cl)c(Cl)cnn1-c1ccccc1,inactive
11,CC(=O)OCCCNc1cc(Sc2ccc(Cl)cc2)c2nonc2c1[N+](=O)[O-],inactive
12,Cc1ccccc1OCc1nc2c3cnn(C)c3ncn2n1,inactive
13,c1cnc(SCCOc2ccc3c(c2)CCC3)nc1,inactive
14,CCn1nccc1C(=O)Nc1ccc(C)c(C)c1,inactive
15,Cc1ccc(NC(=O)c2cnc3ccccc3n2)cc1C,inactive
16,ClC1(Cl)CC1CSc1nnc(-c2ccncc2)o1 (stereo unspecified),inactive
17,O=C(Nc1ccc2nc3n(c(=O)c2c1)CCCCC3)c1cc([N+](=O)[O-])ccc1F,inactive
18,CC1CCN(CC2C(=O)O[C@@H]3C[C@@]4(C)CCC[C@H](C)C4=C[C@H]23)CC(C)(C)C1 (stereo partly specified),inactive
19,COc1cc(C(=O)N/N=C(\c2ccccc2)c2ccccn2)cc(OC)c1OC,inactive
20,O=C(NCc1ccc2c(c1)OCO2)c1cc(=O)[nH]c2ccccc12,inactive
21,COc1ccc(N(Cc2cc(=O)[nH]c3ccccc23)C(=O)CCl)cc1,inactive
22,CCC(=O)OCCNc1cc(Sc2nccn2C)c2nonc2c1[N+](=O)[O-],inactive
23,O=C1c2ccccc2C(=O)N1CCSc1ccccc1,inactive
24,CN(c1ccc2nc3ccccc3c(=O)n2n1)C1CCCCC1,inactive

row,Structure (SMILES),outcome
1,Cc1ccc(NC(=O)c2cc(-c3cccs3)on2)cc1,inactive
2,O=C(CCl)Nc1cn(-c2ccccc2)nc1-c1ccccc1,inactive
3,Cc1ccc2oc(C(Cl)(Cl)Cl)cc(=O)c2c1,inactive
4,O=C(CCl)N1c2ccccc2CCc2ccccc21,inactive
5,Cc1ccc(NC(=O)/C=C/c2ccc([N+](=O)[O-])s2)c(C)c1,inactive
6,CCCOc1ccc(C(=O)C(CN2CCCC2)c2ccccc2)cc1 (stereo unspecified),inactive
7,CCSC1(SCC)N=C(N)C2(C#N)C(c3ccc(F)cc3)C12C#N (stereo unspecified),inactive
8,O=C(CCCc1ccccc1)Nc1cccc(C(=O)O)c1,inactive
9,O=C(CSCc1c(F)cccc1F)Nc1ccccc1,inactive
10,CSc1nc(N)n2nc(-c3ccc(Cl)cc3)cc2n1,inactive
11,N#C/C(=C\C=C\c1ccccc1[N+](=O)[O-])C(=O)NC1CCCCC1,inactive
12,CN(C)c1nc(-c2ccccn2)nnc1-c1ccccc1,inactive
13,CCOc1cc(/C=C\[N+](=O)[O-])ccc1OCC(=O)N1CCOCC1,inactive
14,CS(=O)(=O)c1ccc2nc(NC(=O)c3ccccc3Br)sc2c1,inactive
15,COc1ccc(-n2ncc3c(N4CCCCC4)ncnc32)cc1,inactive
16,CN(C)c1cc[n+](CC(=O)c2ccc(-c3ccccc3)cc2)cc1,inactive
17,COc1cccc(NC(=O)c2cnn(-c3ccccc3)c2C)c1,inactive
18,CN1CCN(CCCOc2ccc(-c3ccccc3)cc2)CC1,inactive
19,O=C(CCl)N1N=C(c2ccco2)CC1c1cccs1 (stereo unspecified),inactive
20,CC(C)(C)OC(=O)N1CCN(C(=O)c2nc[nH]c2C(=O)N2CCN(c3ccccc3)CC2)CC1,inactive
